In publication PMC11006913:

biological target: PROP1 (Homo sapiens, UniProt O75360 56-141); assay: PBM; 200 nM protein, PBS; conditions: dsDNA, one strand shown
Sequence (O75360 56-141): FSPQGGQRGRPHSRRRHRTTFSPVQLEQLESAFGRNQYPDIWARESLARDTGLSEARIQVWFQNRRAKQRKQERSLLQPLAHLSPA

Sequence	binding signal
GCGGCCGA	6.81 upbm affinity estimate (log intensity, higher = more binding, comparable within an allelic series)
GACAGGGC	6.65 upbm affinity estimate (log intensity, higher = more binding, comparable within an allelic series)
GCCTGCGA	6.74 upbm affinity estimate (log intensity, higher = more binding, comparable within an allelic series)
CCGATGGC	6.65 upbm affinity estimate (log intensity, higher = more binding, comparable within an allelic series)
CTTGGGTC	6.81 upbm affinity estimate (log intensity, higher = more binding, comparable within an allelic series)
GCTCGGAC	6.55 upbm affinity estimate (log intensity, higher = more binding, comparable within an allelic series)
AGTCTGCG	6.67 upbm affinity estimate (log intensity, higher = more binding, comparable within an allelic series)
GGTGCACC	6.54 upbm affinity estimate (log intensity, higher = more binding, comparable within an allelic series)
AAATCATG	8.42 upbm affinity estimate (log intensity, higher = more binding, comparable within an allelic series)
CACGTCGC	6.91 upbm affinity estimate (log intensity, higher = more binding, comparable within an allelic series)
ATGACCAA	8.15 upbm affinity estimate (log intensity, higher = more binding, comparable within an allelic series)
ATCTTAAC	8.34 upbm affinity estimate (log intensity, higher = more binding, comparable within an allelic series)
GCGGACGC	6.53 upbm affinity estimate (log intensity, higher = more binding, comparable within an allelic series)
AATCACAT	9.48 upbm affinity estimate (log intensity, higher = more binding, comparable within an allelic series)
ATCACTAA	8.89 upbm affinity estimate (log intensity, higher = more binding, comparable within an allelic series)
TACCCTAA	8.09 upbm affinity estimate (log intensity, higher = more binding, comparable within an allelic series)
CGCGAACC	6.6 upbm affinity estimate (log intensity, higher = more binding, comparable within an allelic series)
GGCTGACC	6.72 upbm affinity estimate (log intensity, higher = more binding, comparable within an allelic series)

Sequence	binding signal
AGTAAATA	8.94 upbm affinity estimate (log intensity, higher = more binding, comparable within an allelic series)
AACTATAT	8.71 upbm affinity estimate (log intensity, higher = more binding, comparable within an allelic series)
AAGTTAAG	7.89 upbm affinity estimate (log intensity, higher = more binding, comparable within an allelic series)
GTCTCGAA	6.78 upbm affinity estimate (log intensity, higher = more binding, comparable within an allelic series)
GCATCTCC	6.85 upbm affinity estimate (log intensity, higher = more binding, comparable within an allelic series)
CGCGGTCC	6.77 upbm affinity estimate (log intensity, higher = more binding, comparable within an allelic series)
AGCTCCCG	6.72 upbm affinity estimate (log intensity, higher = more binding, comparable within an allelic series)
GGGTCGGA	6.69 upbm affinity estimate (log intensity, higher = more binding, comparable within an allelic series)
AATGGGGC	8.17 upbm affinity estimate (log intensity, higher = more binding, comparable within an allelic series)
CTCTGGAA	6.65 upbm affinity estimate (log intensity, higher = more binding, comparable within an allelic series)
CCTGTTAC	7.8 upbm affinity estimate (log intensity, higher = more binding, comparable within an allelic series)
AATCACCT	8.74 upbm affinity estimate (log intensity, higher = more binding, comparable within an allelic series)
AGGACACC	6.84 upbm affinity estimate (log intensity, higher = more binding, comparable within an allelic series)
CCGAGTTA	8.19 upbm affinity estimate (log intensity, higher = more binding, comparable within an allelic series)
GATAGTTA	8.6 upbm affinity estimate (log intensity, higher = more binding, comparable within an allelic series)
AATCTATA	8.79 upbm affinity estimate (log intensity, higher = more binding, comparable within an allelic series)
ATTACTAA	9.85 upbm affinity estimate (log intensity, higher = more binding, comparable within an allelic series)
AATTGGCG	9.12 upbm affinity estimate (log intensity, higher = more binding, comparable within an allelic series)

biological target: PROP1 (Homo sapiens, UniProt O75360 56-141, R99H); assay: PBM; 200 nM protein, PBS; conditions: dsDNA, one strand shown
Sequence (O75360 56-141 R99H): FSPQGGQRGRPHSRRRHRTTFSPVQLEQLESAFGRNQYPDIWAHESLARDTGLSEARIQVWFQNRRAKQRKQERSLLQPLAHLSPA

Sequence	binding signal
GCGGCCGA	6.82 upbm affinity estimate (log intensity, higher = more binding, comparable within an allelic series)
GACAGGGC	6.63 upbm affinity estimate (log intensity, higher = more binding, comparable within an allelic series)
GCCTGCGA	6.64 upbm affinity estimate (log intensity, higher = more binding, comparable within an allelic series)
CCGATGGC	6.61 upbm affinity estimate (log intensity, higher = more binding, comparable within an allelic series)
CTTGGGTC	6.75 upbm affinity estimate (log intensity, higher = more binding, comparable within an allelic series)
GCTCGGAC	6.66 upbm affinity estimate (log intensity, higher = more binding, comparable within an allelic series)
AGTCTGCG	6.73 upbm affinity estimate (log intensity, higher = more binding, comparable within an allelic series)
GGTGCACC	6.58 upbm affinity estimate (log intensity, higher = more binding, comparable within an allelic series)
CACGTCGC	6.79 upbm affinity estimate (log intensity, higher = more binding, comparable within an allelic series)
ATCTTAAC	7.85 upbm affinity estimate (log intensity, higher = more binding, comparable within an allelic series)
GCGGACGC	6.66 upbm affinity estimate (log intensity, higher = more binding, comparable within an allelic series)
ATCACTAA	8.2 upbm affinity estimate (log intensity, higher = more binding, comparable within an allelic series)
CGCGAACC	6.67 upbm affinity estimate (log intensity, higher = more binding, comparable within an allelic series)
GGCTGACC	6.74 upbm affinity estimate (log intensity, higher = more binding, comparable within an allelic series)
AGTAAATA	8.48 upbm affinity estimate (log intensity, higher = more binding, comparable within an allelic series)
GTCTCGAA	6.8 upbm affinity estimate (log intensity, higher = more binding, comparable within an allelic series)
GCATCTCC	6.93 upbm affinity estimate (log intensity, higher = more binding, comparable within an allelic series)
CGCGGTCC	6.82 upbm affinity estimate (log intensity, higher = more binding, comparable within an allelic series)
AGCTCCCG	6.63 upbm affinity estimate (log intensity, higher = more binding, comparable within an allelic series)
GGGTCGGA	6.78 upbm affinity estimate (log intensity, higher = more binding, comparable within an allelic series)
CTCTGGAA	6.87 upbm affinity estimate (log intensity, higher = more binding, comparable within an allelic series)
AGGACACC	6.77 upbm affinity estimate (log intensity, higher = more binding, comparable within an allelic series)
GATAGTTA	8.09 upbm affinity estimate (log intensity, higher = more binding, comparable within an allelic series)
AATCTATA	8.14 upbm affinity estimate (log intensity, higher = more binding, comparable within an allelic series)
ATTACTAA	9.4 upbm affinity estimate (log intensity, higher = more binding, comparable within an allelic series)
AATTGGCG	8.88 upbm affinity estimate (log intensity, higher = more binding, comparable within an allelic series)

biological target: PROP1 (Homo sapiens, UniProt O75360 56-141, F88S); assay: PBM; 200 nM protein, PBS; conditions: dsDNA, one strand shown
Sequence (O75360 56-141 F88S): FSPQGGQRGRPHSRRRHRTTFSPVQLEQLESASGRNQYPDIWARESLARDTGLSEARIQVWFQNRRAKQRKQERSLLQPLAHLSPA

Sequence	binding signal
GCGGCCGA	6.76 upbm affinity estimate (log intensity, higher = more binding, comparable within an allelic series)
GACAGGGC	6.47 upbm affinity estimate (log intensity, higher = more binding, comparable within an allelic series)
GCCTGCGA	6.59 upbm affinity estimate (log intensity, higher = more binding, comparable within an allelic series)
CCGATGGC	6.61 upbm affinity estimate (log intensity, higher = more binding, comparable within an allelic series)
CTTGGGTC	6.83 upbm affinity estimate (log intensity, higher = more binding, comparable within an allelic series)
GCTCGGAC	6.68 upbm affinity estimate (log intensity, higher = more binding, comparable within an allelic series)
AGTCTGCG	6.68 upbm affinity estimate (log intensity, higher = more binding, comparable within an allelic series)
GGTGCACC	6.7 upbm affinity estimate (log intensity, higher = more binding, comparable within an allelic series)
AAATCATG	7.26 upbm affinity estimate (log intensity, higher = more binding, comparable within an allelic series)
CACGTCGC	6.8 upbm affinity estimate (log intensity, higher = more binding, comparable within an allelic series)
ATGACCAA	7.17 upbm affinity estimate (log intensity, higher = more binding, comparable within an allelic series)
ATCTTAAC	7.45 upbm affinity estimate (log intensity, higher = more binding, comparable within an allelic series)
GCGGACGC	6.56 upbm affinity estimate (log intensity, higher = more binding, comparable within an allelic series)
AATCACAT	7.46 upbm affinity estimate (log intensity, higher = more binding, comparable within an allelic series)
ATCACTAA	7.19 upbm affinity estimate (log intensity, higher = more binding, comparable within an allelic series)
TACCCTAA	7.04 upbm affinity estimate (log intensity, higher = more binding, comparable within an allelic series)
CGCGAACC	6.71 upbm affinity estimate (log intensity, higher = more binding, comparable within an allelic series)
GGCTGACC	6.56 upbm affinity estimate (log intensity, higher = more binding, comparable within an allelic series)

Sequence	binding signal
AGTAAATA	7.6 upbm affinity estimate (log intensity, higher = more binding, comparable within an allelic series)
AACTATAT	7.61 upbm affinity estimate (log intensity, higher = more binding, comparable within an allelic series)
AAGTTAAG	7.07 upbm affinity estimate (log intensity, higher = more binding, comparable within an allelic series)
GTCTCGAA	7.1 upbm affinity estimate (log intensity, higher = more binding, comparable within an allelic series)
GCATCTCC	6.57 upbm affinity estimate (log intensity, higher = more binding, comparable within an allelic series)
CGCGGTCC	6.49 upbm affinity estimate (log intensity, higher = more binding, comparable within an allelic series)
AGCTCCCG	6.46 upbm affinity estimate (log intensity, higher = more binding, comparable within an allelic series)
GGGTCGGA	6.58 upbm affinity estimate (log intensity, higher = more binding, comparable within an allelic series)
AATGGGGC	7.05 upbm affinity estimate (log intensity, higher = more binding, comparable within an allelic series)
CTCTGGAA	6.91 upbm affinity estimate (log intensity, higher = more binding, comparable within an allelic series)
CCTGTTAC	7.11 upbm affinity estimate (log intensity, higher = more binding, comparable within an allelic series)
AATCACCT	7.3 upbm affinity estimate (log intensity, higher = more binding, comparable within an allelic series)
AGGACACC	6.75 upbm affinity estimate (log intensity, higher = more binding, comparable within an allelic series)
CCGAGTTA	7.14 upbm affinity estimate (log intensity, higher = more binding, comparable within an allelic series)
GATAGTTA	7.39 upbm affinity estimate (log intensity, higher = more binding, comparable within an allelic series)
AATCTATA	7.56 upbm affinity estimate (log intensity, higher = more binding, comparable within an allelic series)
ATTACTAA	7.62 upbm affinity estimate (log intensity, higher = more binding, comparable within an allelic series)
AATTGGCG	7.29 upbm affinity estimate (log intensity, higher = more binding, comparable within an allelic series)
